Assay results published in PubChem BioAssay (NCI).
“And” between values parts separate entries of the source, which are not always exact repeats. Identical values can stand only once. Compounds without any hit were thinned out: in the full panel of roughly 83,000, 20% have a hit.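 Note: values are percent growth. 100 is the growth of untreated cells, values between 100 and 0 indicate rising inhibition; between -100 and 0 indicates cell death.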 Values without a mark were called inactive. The source made the active and inactive calls. The calls were made as follows: active = growth percent below 10; inactive = the rest.

System: MDA-MB-468 breast
Assay: NCI-60 one-dose screen, 48 h (100 = growth as untreated, 0 = no growth, -100 = all killed)
Settings: 10 µM unless noted

| SMILES | growth |
| --- | --- |
| c1ccc([P+](c2ccccc2)(c2ccccc2)c2ccc3c4ccc([P+](c5ccccc5)(c5ccccc5)c5ccccc5)c5cccc(c6cccc2c63)c54)cc1 | -10.9% (active) |
| Cc1ccc(C(=O)c2sc3nc4c(cc3c2N)CCCC4)c(C)c1 | 32.3% |
| O=C(/C=C/c1ccccc1)N(C1CCCCC1)C1CCCCC1 | 72.4% |
| COc1cc(C2C(C(=O)OCc3ccccc3)=C(C)NC(C)=C2C(=O)OCc2ccccc2)cc(OC)c1OC | 11.6% |
| COc1ccccc1-c1ccc2nc(NC(=O)Nc3cc(C(F)(F)F)cc(C(F)(F)F)c3)sc2c1 | -8.23% (active) |
| CCCCCCCCCCCCCCCCCC1=NCCN1CCO | 102% |
| COc1cc(NC(=O)Nc2cnc(Nc3ccc(N4CCOCC4)cc3)nc2Oc2ccc(F)cc2)cc(OC)c1 | 95.5% |
| Fc1cc2c(cc1Cl)N(c1ncnc3ccc(-c4ccc5n[nH]nc5c4)cc13)CC2 | 40.2% |
| Cc1nonc1-c1ccc2c(c1)OCO2 | 111% and 93.8% |
| Nc1cc(C(=O)O)cc(C(=O)O)c1 | 112% |
| COC(=O)[C@]1(C(C)C)N[C@H](c2cn(-c3ccccc3)nc2-c2ccccc2)[C@@H]2C(=O)N(c3ccc(Cl)cc3)C(=O)[C@@H]21 | 119% |
| Cc1cccc(-n2c(C)nc3ccc(N4CCCNC4=O)cc3c2=O)c1 | 99.4% |
| C=CCn1c(C)nc2cc(Nc3nc(Nc4ccc5nc(C)n(CC=C)c5c4)nc4ccccc34)ccc21 | 118% |
| N#Cc1c(-c2ccc(F)cc2)nc2c(C#N)c(Nc3ccccc3)nn2c1N | 103% |
| COc1cc(C(=O)/C=C/c2c(C)n([O-])c3ccc(Cl)cc3[n+]2=O)cc(OC)c1OC | 27.6% |
| NNCCc1ccc(NC(=O)CCCc2ccc(/C=C/C(=O)NO)cc2)cc1 | 18% |
| CCNC(=O)Oc1ccc(/C(=C(/C)c2ccccc2)c2ccc(OCCN3CCCCCC3)cc2)cc1 | -16.9% (active) |
| COc1ccccc1/C=N\Nc1ccc([N+](=O)[O-])cn1 | 109% |
| COc1cc(-c2nn(C(C)(C)C)cc2-c2ccnc(NCCCNS(=O)(=O)c3ccc(F)cc3)n2)ccc1Cl | 72.9% |
| CCOC(=O)CC(=O)c1c(C)cc(C)cc1C | 98.6% |

| SMILES | growth |
| --- | --- |
| CN(C)CCCNc1nc(-c2cccc(C(Cl)(Cl)Cl)c2)nc(C(Cl)(Cl)Cl)n1 | 114% |
| O=C(O)C(=Cc1c2ccccc2cc2ccccc12)C(=O)O | 116% |
| COc1cnc2c(c1)C(=O)c1c-2n(CCCN2CCN(C)CC2)c(=O)c2cc([N+](=O)[O-])ccc12 | -57.9% (active) |
| S=C(NCc1ccccc1)N1CCC(CCCC2CCN(C(=S)NCc3ccccc3)CC2)CC1 | 69.1% |
| CN(CC(=O)N(Cc1ccc(C2CCCCC2)cc1)c1ccc(C(=O)NO)cc1)S(=O)(=O)c1c(F)c(F)c(F)c(F)c1F | -36.3% (active) |
| N#Cc1ccc(C2C3=C(CCCC3=O)OC3=C2C(=O)c2ccccc2C3=O)cc1 (stereo not given) | -16.1% (active) |
| COc1ccc(OC)c(/C=C/c2nnc(Nc3ccccc3)o2)c1 | 103% |
| O=c1cc(Cl)nc2ccccn12 | 107% |
| CCCCC/C=C/C(=O)CCc1ccc(O)c(OC)c1 | 65.8% |
| C1=C(Cc2ccccc2)n2cnc3ncnc(c32)S1 | -11.8% (active) |
| COc1ccc(Nc2nc(Nc3cc(C)[nH]n3)c3cc(OC)c(OC)cc3n2)cc1 | -69.9% [20 µM] (active) |
| CCCCCCCCCCCCCCCCCCOc1ccc(CC(=O)OCC[N+]2(C)CCCCC2)cc1 | 92.2% |
| CSc1nc(N)c(NS(=O)(=O)c2ccc(C(C)=O)cc2)c(=O)[nH]1 | 97% |
| O=CCCCOCc1ccccc1 | 112% |
| N#Cc1nc(-c2ccccc2)oc1S(N)(=O)=O | 41.1% |
| O=C(Nc1ccc2c(c1)OCCO2)C(=O)c1c[nH]c2ccccc12 | -0.365% (active) |
| CCN1C(=O)N(CC)C2SC(N/N=C/c3ccc(F)cc3)=NC21 (stereo not given) | 36.8% |
| O=C(CCCCCCNC(=O)C(O)(O)C(F)(F)F)Nc1ncc(-c2ccc(Br)cc2)s1 | -35.8% (active) |
| O=c1c2cccc3c(NC4CCCCC4)ccc(c32)c2nc3ccccc3n12 | -4.69% (active) |
| C#CCO[C@H]1CC(CC#C)(CC#C)C(=O)[C@@H]2[C@H]1[C@H]1C[C@@H]3[C@@]4(C)CCC[C@@](C)(C(=O)OC)[C@@H]4CC[C@@]23C=C1C(C)C | 94.7% |
